# Source: PubChem BioAssay (Tox21)
# Records with an inconclusive call do not appear. Unmarked numbers belong to inactive results. Active and inactive are the calls of the source. Calls come from the whole dose curve.
# Test: p53 small molecule agonists, cell-based qHTS assay: qHTS cell viability counter screen (AID 1963581); note: nearly all actives have a fitted effect of over 45% in size
# Details: p53RE-bla HCT-116 viability, ATP luminescence, 16 h; series mostly up to 66 µM; activity change, negative = cytotoxicity: at the top concentration
# Text: National Center for Advancing Translational Sciences [NCATS]
# Division of Preclinical Innovation [DPI]
# U.S. Environmental Protection Agency [EPA]
# National Institutes of Environmental Health Sciences [NIEHS]
# National Toxicology Program [NTP]
# U.S. Food and Drug Administration [FDA]
# p53, a tumor suppressor protein, is activated following cellular insult, including DNA damage and other cellular stresses. The activation of p53 regulates cell fate by inducing DNA repair, cell cycle arrest, apoptosis, or cellular senescence. The activation of p53, therefore, is a good indicator of DNA damage and other cellular stresses. The CellSensor p53RE-bla HCT-116 cell line (Invitrogen) contains a stably integrated beta-lactamase reporter gene under control of the p53 response elements. The activation of the reporter gene under culture conditions can be detected by fluorescence intensity. This cell line was used to screen the Tox21 compound library in a 1536-well plate format and to identify agonists that activate the p53 signaling pathway. The cytotoxicity of the Tox21 compound library against the p53 RE-bla HCT-116 cell line was tested in parallel by measuring the intra cellular ATP content in the same wells.
# Tox21 Assay Protocol Summary:
# The p53RE-bla cells were dispensed at 4,000 cells/5 ul/well in 1536-well black wall/clear bottom plates using a Multidrop dispenser. After the assay plates were incubated at a 37 C/5% CO2 incubator for 5 hours, 23 nL of compounds dissolved in DMSO, positive controls or DMSO only was transferred to the assay plate by a pin tool. The plates were incubated at 37 C for 16 hours. After 1 uL of LiveBLAzerTM B/G FRET substrate was added using a Flying Reagent Dispenser, the plates were incubated at room temperature for 2 hours, and fluorescence intensity was measured by an Envision plate reader. For cell viability readout that measures cytotoxicity, 4 ul/well of CellTiter-Glo reagent was added into the assay plates using a Flying Reagent Dispenser. After 30 min incubation at room temperature, the luminescence intensity in the plates was measured using a ViewLux plate reader.
# % is set by controls: 0 for no effect and ±100 for the full control effect; potency is the fitted concentration of half-maximal effect.
SMILES,"activity change, negative = cytotoxicity",Potency
c1cnc2cc3c(cc2n1)C1CNCC3C1,2.58% [at 30.3 µM],
CC(O)C(C)O (stereo not given),-0.724%,
CC1=C(O)C(=O)OC1C (stereo not given),6.38%,
COc1c2ccoc2cc2oc(=O)ccc12,,inactive
C=CCc1cc(OC)c(O)c(C(=O)NCCO)c1,-2.79% [at 30.3 µM],
O=C(O)CCc1ccccc1,4.4%,
OCc1ccccc1,,inactive
CCCC(C)CCC(C)=O (stereo not given),5.89%,
C=CC(=O)NCOCC(C)C,7.23%,
CCN1CCCC(OC(=O)C(c2ccccc2)c2ccccc2)C1 (stereo not given),2.87% [at 30.3 µM],
Nc1c(NC/C=C\COc2cc(CN3CCCCC3)ccn2)c(=O)c1=O,-0.902% [at 13.5 µM],
CC(C)C(=O)C(C)C,1.91%,
CCCc1cc(C(N)=S)ccn1,-5.69% [at 30.3 µM],
ClCCCl,-0.247%,
Cc1cn([C@H]2C[C@H](F)[C@@H](CO)O2)c(=O)[nH]c1=O,-1.24% [at 30.3 µM],
N[C@H](C(=O)O)c1ccc(O)cc1,-1.01% [at 13.5 µM],
Cc1cncc(C)c1,-0.715%,
CC/C(=C(/CC)c1ccc(O)cc1)c1ccc(O)cc1,-17.6% [at 30.3 µM],
FC(F)(F)c1ccccc1-n1ccnc1,0.21% [at 30.3 µM],
O=C(O)c1ccc(OCCN2CCCCC2)cc1,-7.54% [at 30.3 µM],

SMILES,"activity change, negative = cytotoxicity",Potency
O=C(O)CCCCCC(=O)O,4.06%,
CCC(C)C1N=C(C)C(C)S1 (stereo not given),-6.66%,
N[C@@H](CCC(=O)Nc1ccc([N+](=O)[O-])cc1)C(=O)O,0.727%,
CCOC(=O)CCC(C)=O,1.11%,
O=CC1CC1,7.06%,
CCCCC/C=C/C=C/C=O,,inactive
OC[C@H]1O[C@@H](O[C@H]2[C@H](O)[C@@H](O)[C@H](O)O[C@@H]2CO)[C@H](O)[C@@H](O)[C@H]1O,22.8%,
CC(=O)/C=C/C1C(C)=CCC(C)C1(C)C (stereo not given),-8.4%,
CO[Si](CCCNCCN)(OC)OC,17.3%,
CC(=O)Oc1ccccc1C(=O)Nc1ncc([N+](=O)[O-])s1,,11.7 µM (active)
CCC(C)(C)C1CCCCC1OC(C)=O (stereo not given),14.9%,
O=C(CCNNC(=O)c1ccncc1)NCc1ccccc1,-3.3% [at 30.3 µM],
CN1CCCC1=O,,inactive
O=C1CCCCC1,,inactive
CCCCCCCCCCCCCCO,,inactive
CC(=O)Nc1ccc(C)cc1,0%,
CC[N+](C)(C)c1cccc(O)c1,8.41% [at 30.3 µM],
C/C(=C1\CCOC(=O)S1)N(C=O)Cc1cnc(C)nc1N,-18.9% [at 30.3 µM],
C/C=C/CO,-1.2%,
Clc1nc(Cl)c(Cl)c(Cl)c1Cl,,inactive
